Twelve compounds from PubChem BioAssay (NCATS) can be followed below.

Assay [1] concerns the target Lysosomal acid glucosylceramidase (Homo sapiens) (UniProt P04062). As to the kind of experiment: Glucocerebrosidase-p2 (AID 348; in the data active = potency below about 10 µM; note: potency is the fitted concentration of half-maximal effect). To be noted: purified GBA, blue fluorogenic substrate, 40 min. Summed up: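 Normal human glucocerebrosidase (0.2 nM) with blue fluorogenic substrate (80 uM final) in citrate/phosphate pH 5.9 with 10mM sodium taurocholate, 0.01% tween-20; 40 min RT, NaOH/glycine stop; fluorescence Ex 365/Em 440; AC50 from a titration from 0.6 nM upwards.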

Assay [2] is described as follows: AP1 Signaling Pathway (AID 357; active = well fitted curve in either direction with a large enough effect, not every such curve was filed as active;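 note: ME-180 reporter cells stimulated with EGF at its EC50 level; % is set by controls: 0 for no effect and ±100 for the full control effect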). To be noted: ME-180 AP-1-bla reporter, EGF-induced, beta-lactamase ratio, 5 h; at 7.69 µM (top of the series) unless noted. In outline:
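In this screen, ME-180 cells in Opti-MEM with 0.5% dialyzed FBS received EC50 EGF and compound titrations for 5 h. AP-1 reporter beta-lactamase was detected via CCF4 ratio, giving AC50 for positive and negative modulators.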

Assay [3] has as its target Cytochrome P450 1A2 (Homo sapiens) (UniProt P05177). As to the kind of experiment: p450-cyp1a2 (AID 410; calls by dose curve; note: potency is the fitted concentration of half-maximal effect). In outline: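 Read-out is luminescence from luciferin produced by CYP1A2 demethylation of Luciferin-ME (100uM, at Km). Detection reagent stopped the 60 min NADPH-dependent reaction; signals were normalized to 57 uM furafylline.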
A short description of assay [4]: NFAT Signaling Pathway (AID 444; active = well fitted curve in either direction with a large enough effect, not every such curve was filed as active;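 note: carbachol stimulus at about its EC50 of 1 µM final; % is set by controls: 0 for no effect and ±100 for the full control effect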). To be noted: Jurkat NFAT-bla M1, carbachol, beta-lactamase ratio, 5 h; at 7.69 µM (top of the series) unless noted. Summed up: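 Jurkat cells carrying an NFAT-driven β-lactamase reporter and co-transfected muscarinic M1 receptor were treated with compound plus carbachol (1 uM final, an EC50 level) for 5 h at 37 °C. CCF4 loading followed for 1 h at RT; 460/530 nm ratio gave %activity.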

A short description of assay [5]: Stat Signaling Pathway (AID 446; active = well fitted curve in either direction with a large enough effect, not every such curve was filed as active;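 note: ME-180 cervical cancer cells given 40 pM IL-6 alongside compound; SIE-controlled beta-lactamase reporter measured as 460/530 nm FRET emission ratio; % is set by controls: 0 for no effect and ±100 for the full control effect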). In outline: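 FRET read-out (405 nm excitation, 460/530 nm emission) of a beta-lactamase reporter under a STAT-inducible element in ME-180 cervical carcinoma cells. Cells with compound receive 40 pM IL-6 for 5 h. Values are normalised to AC90 stimulation and AC90 JAK-inhibitor controls.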
Assay [6] deals with Glucocorticoid receptor (Homo sapiens) (UniProt P04150). The assay can be described thus: GR-GFP Redistribution (AID 450;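 active = compounds whose dose series gives a full or clear partial fitted curve of increased nuclear translocation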; note: potency is the fitted concentration of half-maximal effect). To be noted: U2OS GR-GFP nuclear translocation, laser cytometry, 2 h.
Assay [7] shares this target. As to the kind of experiment: GR-EFC Redistribution (AID 451; calls by dose curve; note: potency is the fitted concentration of half-maximal effect). To be noted: CHO-K1 GR-EFC translocation, beta-gal luminescence, 2 h. In outline:
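CHO-K1 cells stably expressing nuclear-localized β-gal enzyme acceptor and GR fused C-terminally to the enzyme donor fragment; ligand-driven nuclear translocation restores β-gal by complementation. Compounds titrated up to 46 uM final, 2 h at 37 °C; luminescence read.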

The target of assay [8] is Cytochrome P450 3A4 (Homo sapiens) (UniProt P08684). The assay can be described thus: qHTS Assay for Activators of Cytochrome P450 3A4 (AID 885). Note: nearly all actives have a fitted effect of over 65% in size. Summed up: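 Luminescent readout of luciferin formed from 25 uM Luciferin-PPXE (KM level) by 20 nM CYP3A4 in 200 mM KPO4, with 60 min NADPH-driven reaction at room temperature after 10 min compound exposure. Ketoconazole (57 uM) defined 100% inhibition.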
A general note: Quantitative high-throughput screening tests each substance at several concentrations.

For assay [9], the target named is Dual specificity protein kinase CLK4 (Homo sapiens) (UniProt Q9HAZ1). The assay can be described thus: qHTS Assay for Inhibitors of CDC-like Kinase 4 (Kinase-Glo Assay) (AID 1770). Note: nearly all actives have a fitted effect of over 65% in size. Note: potency is the fitted concentration of half-maximal effect. In outline: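 Substrate mix (RS peptide 100 uM, ATP 1 uM) dispensed, compound pinned in, then Clk4 added to 25 nM final. Incubated 4.5 h at RT; Kinase-Glo reagent added, luminescence read after 5 min.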

For assay [10] the target is unchanged. The assay can be described thus: qHTS Assay for Inhibitors of CDC-like Kinase 4 (ADP-Glo Assay) (AID 1771). Note: nearly all actives have a fitted effect of over 70% in size. Note: potency is the fitted concentration of half-maximal effect. In outline:
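In this ADP-Glo format, 1 uM ATP and 100 uM RS peptide served as substrates for 25 nM Clk4 in Mg2+/EGTA/DTT/Triton buffer; reactions ran 1 hr at room temperature before luminescent ADP quantification.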

Assay [11] has the same target. The assay can be described thus: qHTS Assay for Inhibitors of CDC-like Kinase 4 (ADP-FP Assay) (AID 1795).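 Note: recombinant human CLK4 phosphorylating RS repeat peptide at 1 µM ATP; % is set by controls: 0 for no effect and ±100 for the full control effect; nearly all actives have a fitted effect of over 60% in size.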 Summed up: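 Clk4 6.25 nM; RS peptide 100 uM; ATP 1 uM; 25 mM Tris pH 7.5, 10 mM MgCl2; 1 h reaction. ADP detected via antibody/orange tracer FP displacement; TG003 positive control.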
The target in assay [12] is Ubiquitin carboxyl-terminal hydrolase 1 (Homo sapiens) (UniProt O94782). As to the kind of experiment: Inhibitors of USP1/UAF1: Pilot qHTS (AID 504865).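 Note: rhodamine fluorescence freed from ubiquitin-rhodamine substrate followed over time; top concentration of the series differs between compounds; % is set by controls: 0 for no effect and ±100 for the full control effect; nearly all actives have a fitted effect of over 35% in size.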 Summed up: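 In 50mM HEPES pH 7.8 containing 0.5mM EDTA, 1mM TCEP, 0.1 mg/ml BSA and 0.01% Tween-20, 1nM USP1/UAF1 is exposed to compound for 15 min, then Ub-Rho (150nM final) is added and fluorescence is read over time.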

In assay [13] the target is 3',5'-cyclic-AMP phosphodiesterase 4B (Homo sapiens) (UniProt Q07343). As to the kind of experiment: qHTS Assay for Inhibitors of PDE-IV (AID 607; active = well fitted activation curve with a large enough effect in the main read-out, with a control signal flat, not every such curve was filed as active; note: % of control where 0% means no effect). In outline: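 Cell-based read-out of cAMP via a modified cyclic nucleotide-gated channel and membrane potential dye (535/590 nm) in HEK293 cells expressing PDE4 endogenously. Compounds tested up to 22.9 uM final; 100 uM RO 20-1724 reference.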

The target in assay [14] is Mitogen-activated protein kinase 10 (Mus musculus) (UniProt Q61831). As to the kind of experiment: JNK3 AlphaScreen Assay (AID 530; active = well fitted curve in either direction with a large enough effect, not every such curve was filed as active;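 note: kinase came from lysate of stimulated human HepG2 cells; signal reports phosphorylation of biotinylated GST-cJun 1-79 at Ser73 with 10 µM ATP; % is set by controls: 0 for no effect and ±100 for the full control effect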). In outline: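 Biotinylated GST-cJun(1-79) served as substrate for JNK3 in HepG2 lysates stimulated with IL-1beta and TNF-alpha. ATP was 10 uM final, pH 7.6. Ser73 phosphorylation was quantified by AlphaScreen (680 nm excitation).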
Assay [15] concerns the target Cytochrome P450 3A4 (Homo sapiens) (UniProt P08684). As to the kind of experiment: qHTS Assay for Inhibitors and Substrates of Cytochrome P450 3A4 (AID 884). Note: potency is the fitted concentration of half-maximal effect; nearly all actives have a fitted effect of over 50% in size. In outline: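 Luminescent readout of luciferin produced by CYP3A4 (20 nM) dealkylation of Luciferin-PPXE, 25 uM (its KM). NADPH-driven reaction ran 60 min at RT after 10 min compound preincubation; data scaled to 57 uM ketoconazole as 100% inhibition.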

The target in assay [16] is Cytochrome P450 2C19 (Homo sapiens) (UniProt P33261). As to the kind of experiment: qHTS Assay for Inhibitors and Substrates of Cytochrome P450 2C19 (AID 899). Note: potency is the fitted concentration of half-maximal effect; nearly all actives have a fitted effect of over 60% in size. Summed up:
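In 50mM KPO4, the reaction held 5nM enzyme and KM-level (10uM) Luciferin-H EGE; it ran 60 min at 37C after NADPH regeneration and a 10 min compound preincubation. Luminescence values were scaled to 57uM ketoconazole as complete inhibition.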

The nature of assay [17]: qHTS Assay for Identification of Small Molecule Agonists for Hypoxia Response Element Signaling Pathway (AID 914; active = well fitted activation curve with a large enough effect in the signal ratio, with a control signal flat, not every such curve was filed as active; the % refers to the signal ratio; note: potency is the fitted concentration of half-maximal effect). The conditions noted are these: ME-180 (cervical carcinoma) HRE-bla reporter, beta-lactamase ratio, CoCl2, 17 h; activation: stronger effect = higher value. Summed up: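 A beta-lactamase reporter under hypoxia response element control in ME-180 cells served as the system. Compound titrations plus EC50 CoCl2 ran 17 h at 37 degrees Celsius; AC50 values were fitted from %Activity.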

Molecules are shown by their SMILES. A number with no mark means an inactive call. Records with an inconclusive call do not appear. Activity calls are given as the source filed them. Unless noted, calls come from the whole dose curve; as a rule, active = well fitted curve in the direction sought with a large enough effect; inconclusive = small, poorly fitted or top-dose-only effect, or another doubt; inactive = no such curve, though single readings can be large; an effect the other way counts as inactive or inconclusive.

Sequence of Cytochrome P450 1A2 (Homo sapiens) (P05177 whole entry, looked up): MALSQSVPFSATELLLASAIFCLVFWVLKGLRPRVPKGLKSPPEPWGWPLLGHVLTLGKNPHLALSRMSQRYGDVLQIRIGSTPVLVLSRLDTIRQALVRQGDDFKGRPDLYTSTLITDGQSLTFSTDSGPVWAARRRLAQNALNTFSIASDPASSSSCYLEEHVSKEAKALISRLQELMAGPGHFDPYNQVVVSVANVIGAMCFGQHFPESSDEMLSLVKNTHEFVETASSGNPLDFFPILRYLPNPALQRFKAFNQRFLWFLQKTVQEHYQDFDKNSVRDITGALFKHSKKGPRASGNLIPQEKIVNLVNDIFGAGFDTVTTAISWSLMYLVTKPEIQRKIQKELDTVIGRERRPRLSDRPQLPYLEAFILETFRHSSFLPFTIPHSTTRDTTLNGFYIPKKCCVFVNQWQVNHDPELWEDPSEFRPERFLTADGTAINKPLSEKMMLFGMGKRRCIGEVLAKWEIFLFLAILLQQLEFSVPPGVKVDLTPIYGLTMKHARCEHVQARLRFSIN
Sequence of Dual specificity protein kinase CLK4 (Homo sapiens) (Q9HAZ1 whole entry, looked up): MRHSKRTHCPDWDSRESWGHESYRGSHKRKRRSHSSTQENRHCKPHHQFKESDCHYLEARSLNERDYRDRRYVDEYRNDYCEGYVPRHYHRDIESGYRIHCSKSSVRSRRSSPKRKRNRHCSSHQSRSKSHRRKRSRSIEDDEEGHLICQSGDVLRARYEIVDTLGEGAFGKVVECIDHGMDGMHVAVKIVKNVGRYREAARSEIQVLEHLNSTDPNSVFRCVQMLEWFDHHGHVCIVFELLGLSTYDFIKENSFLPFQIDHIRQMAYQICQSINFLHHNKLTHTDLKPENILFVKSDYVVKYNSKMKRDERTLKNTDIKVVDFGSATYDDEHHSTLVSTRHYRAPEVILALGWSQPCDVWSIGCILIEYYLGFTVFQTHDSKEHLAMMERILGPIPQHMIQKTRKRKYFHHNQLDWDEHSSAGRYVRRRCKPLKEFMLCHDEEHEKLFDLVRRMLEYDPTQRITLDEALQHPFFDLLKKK
Sequence of Ubiquitin carboxyl-terminal hydrolase 1 (Homo sapiens) (O94782 whole entry, looked up): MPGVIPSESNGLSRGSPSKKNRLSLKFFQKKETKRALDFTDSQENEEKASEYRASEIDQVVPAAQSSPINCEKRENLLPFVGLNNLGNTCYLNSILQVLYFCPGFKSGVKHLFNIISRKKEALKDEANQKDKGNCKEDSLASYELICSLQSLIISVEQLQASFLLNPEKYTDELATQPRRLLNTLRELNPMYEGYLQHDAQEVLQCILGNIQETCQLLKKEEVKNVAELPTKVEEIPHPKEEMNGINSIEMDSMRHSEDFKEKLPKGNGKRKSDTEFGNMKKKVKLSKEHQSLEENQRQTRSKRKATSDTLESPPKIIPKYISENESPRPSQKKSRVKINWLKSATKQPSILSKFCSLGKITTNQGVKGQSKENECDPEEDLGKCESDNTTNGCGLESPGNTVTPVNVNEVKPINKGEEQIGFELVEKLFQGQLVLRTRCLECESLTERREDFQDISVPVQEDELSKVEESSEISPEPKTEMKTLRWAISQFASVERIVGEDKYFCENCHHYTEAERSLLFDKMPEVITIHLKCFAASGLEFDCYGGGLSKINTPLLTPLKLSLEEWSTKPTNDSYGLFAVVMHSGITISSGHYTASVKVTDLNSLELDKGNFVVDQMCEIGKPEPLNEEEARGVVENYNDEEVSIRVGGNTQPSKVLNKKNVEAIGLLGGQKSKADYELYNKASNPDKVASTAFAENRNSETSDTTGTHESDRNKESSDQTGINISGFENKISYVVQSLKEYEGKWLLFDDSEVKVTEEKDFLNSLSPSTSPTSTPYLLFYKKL
Sequence of Lysosomal acid glucosylceramidase (Homo sapiens) (P04062 whole entry, looked up): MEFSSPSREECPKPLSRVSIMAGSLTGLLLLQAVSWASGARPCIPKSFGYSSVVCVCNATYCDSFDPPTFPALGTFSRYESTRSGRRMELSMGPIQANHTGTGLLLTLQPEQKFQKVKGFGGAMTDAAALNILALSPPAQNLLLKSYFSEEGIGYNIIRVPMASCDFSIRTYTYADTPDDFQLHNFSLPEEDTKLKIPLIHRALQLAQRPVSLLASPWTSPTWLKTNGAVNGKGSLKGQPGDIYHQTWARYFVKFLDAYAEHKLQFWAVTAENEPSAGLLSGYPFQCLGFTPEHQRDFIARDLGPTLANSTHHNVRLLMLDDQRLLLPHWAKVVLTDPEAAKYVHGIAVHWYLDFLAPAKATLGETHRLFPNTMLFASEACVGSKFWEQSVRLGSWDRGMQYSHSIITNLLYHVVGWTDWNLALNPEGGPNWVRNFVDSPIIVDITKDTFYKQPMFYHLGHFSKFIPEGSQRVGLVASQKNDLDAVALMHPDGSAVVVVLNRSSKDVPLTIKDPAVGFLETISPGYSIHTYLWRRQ
Sequence of 3',5'-cyclic-AMP phosphodiesterase 4B (Homo sapiens) (Q07343 whole entry, looked up): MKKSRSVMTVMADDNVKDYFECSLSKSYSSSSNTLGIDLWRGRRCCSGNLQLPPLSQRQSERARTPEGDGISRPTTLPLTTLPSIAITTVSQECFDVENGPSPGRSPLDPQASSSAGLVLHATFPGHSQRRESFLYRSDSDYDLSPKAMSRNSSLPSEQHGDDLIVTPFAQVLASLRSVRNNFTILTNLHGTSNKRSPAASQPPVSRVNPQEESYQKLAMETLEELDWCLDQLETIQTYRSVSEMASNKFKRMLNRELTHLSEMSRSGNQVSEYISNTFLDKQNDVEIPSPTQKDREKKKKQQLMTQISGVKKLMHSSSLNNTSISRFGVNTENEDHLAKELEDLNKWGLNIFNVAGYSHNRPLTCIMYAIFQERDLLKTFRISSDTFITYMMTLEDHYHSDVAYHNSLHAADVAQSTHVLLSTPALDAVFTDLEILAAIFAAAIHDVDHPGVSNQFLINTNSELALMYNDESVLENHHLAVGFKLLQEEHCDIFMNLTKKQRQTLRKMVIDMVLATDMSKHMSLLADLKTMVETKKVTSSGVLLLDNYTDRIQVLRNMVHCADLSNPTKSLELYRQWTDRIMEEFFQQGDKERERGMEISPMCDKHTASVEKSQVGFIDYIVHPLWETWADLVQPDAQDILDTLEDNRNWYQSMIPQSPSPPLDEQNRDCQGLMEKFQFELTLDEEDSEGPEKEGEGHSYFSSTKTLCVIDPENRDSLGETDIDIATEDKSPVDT
Sequence of Cytochrome P450 3A4 (Homo sapiens) (P08684 whole entry, looked up): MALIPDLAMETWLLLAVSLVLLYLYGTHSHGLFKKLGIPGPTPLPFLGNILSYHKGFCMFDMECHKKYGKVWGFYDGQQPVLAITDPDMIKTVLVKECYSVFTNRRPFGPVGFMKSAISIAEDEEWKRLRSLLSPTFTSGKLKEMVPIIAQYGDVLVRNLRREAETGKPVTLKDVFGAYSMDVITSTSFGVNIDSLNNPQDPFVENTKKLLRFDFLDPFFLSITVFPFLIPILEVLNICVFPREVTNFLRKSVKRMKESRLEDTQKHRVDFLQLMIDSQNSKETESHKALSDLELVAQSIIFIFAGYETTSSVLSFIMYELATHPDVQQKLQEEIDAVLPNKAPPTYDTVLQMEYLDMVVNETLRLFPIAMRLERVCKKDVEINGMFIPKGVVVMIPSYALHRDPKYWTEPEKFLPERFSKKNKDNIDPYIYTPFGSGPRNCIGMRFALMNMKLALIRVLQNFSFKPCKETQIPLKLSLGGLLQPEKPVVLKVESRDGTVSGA
Sequence of Glucocorticoid receptor (Homo sapiens) (P04150 whole entry, looked up): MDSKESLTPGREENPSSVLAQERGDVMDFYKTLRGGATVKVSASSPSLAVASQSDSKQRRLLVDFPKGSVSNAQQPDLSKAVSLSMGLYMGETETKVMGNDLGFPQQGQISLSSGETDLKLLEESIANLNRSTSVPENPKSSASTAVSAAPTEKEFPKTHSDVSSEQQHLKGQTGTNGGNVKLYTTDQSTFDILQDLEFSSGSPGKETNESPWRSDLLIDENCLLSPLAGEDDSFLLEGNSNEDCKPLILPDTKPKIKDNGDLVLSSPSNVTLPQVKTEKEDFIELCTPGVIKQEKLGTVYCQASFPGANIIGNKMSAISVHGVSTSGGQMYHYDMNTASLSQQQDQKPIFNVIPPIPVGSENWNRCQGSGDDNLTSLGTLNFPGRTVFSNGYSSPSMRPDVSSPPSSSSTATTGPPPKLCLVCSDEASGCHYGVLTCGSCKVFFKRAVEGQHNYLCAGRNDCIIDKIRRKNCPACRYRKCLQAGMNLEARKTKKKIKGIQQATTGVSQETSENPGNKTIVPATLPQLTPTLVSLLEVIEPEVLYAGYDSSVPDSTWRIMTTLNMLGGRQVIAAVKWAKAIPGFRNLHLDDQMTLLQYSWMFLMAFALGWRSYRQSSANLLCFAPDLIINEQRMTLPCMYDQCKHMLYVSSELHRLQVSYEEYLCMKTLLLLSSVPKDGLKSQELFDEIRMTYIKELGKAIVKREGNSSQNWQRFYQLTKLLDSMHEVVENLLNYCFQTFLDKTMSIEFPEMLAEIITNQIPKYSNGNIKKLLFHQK
Sequence of Cytochrome P450 2C19 (Homo sapiens) (P33261 whole entry, looked up): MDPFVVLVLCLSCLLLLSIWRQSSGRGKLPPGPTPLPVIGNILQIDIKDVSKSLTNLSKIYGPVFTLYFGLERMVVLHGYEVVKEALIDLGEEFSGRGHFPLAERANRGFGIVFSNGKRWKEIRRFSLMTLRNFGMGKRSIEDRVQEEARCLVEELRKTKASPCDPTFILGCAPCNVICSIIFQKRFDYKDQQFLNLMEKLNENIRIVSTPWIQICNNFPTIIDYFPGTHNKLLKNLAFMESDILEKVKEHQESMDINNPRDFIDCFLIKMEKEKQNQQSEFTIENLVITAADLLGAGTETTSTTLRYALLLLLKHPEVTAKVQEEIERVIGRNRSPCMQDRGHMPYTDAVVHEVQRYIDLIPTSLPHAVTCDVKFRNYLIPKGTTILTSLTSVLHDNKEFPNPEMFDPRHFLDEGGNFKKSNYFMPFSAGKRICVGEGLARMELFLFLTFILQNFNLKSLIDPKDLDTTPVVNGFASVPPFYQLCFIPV

Consider `CN(C)c1ncc2nc(CCc3ccccc3)c(=O)n(CCC#N)c2n1`, for which the Potency in assay [1] was more than 11.4 µM; in assay [3] it was 2 µM (active); in assay [6], more than 9.22 µM; in assay [7], more than 46 µM. Also, the values for the activity change, negative = inhibition in [2] and in assay [4] were -11% and -3.25%, respectively. Also, the compound was classed as inactive in assay [5] and in assay [8]. For the same compound, the Potency entry in assay [9], in [10], in assay [11] and in assay [12] was “inactive” each time.
Take `Cc1nc2cnc(OCc3ccccc3)nc2n(CCc2ccccc2)c1=O`: the Potency is more than 11.4 µM in assay [1], more than 9.22 µM in assay [6] and more than 46 µM in assay [7]. The activity change, negative = inhibition was 2.1% in assay [2] and -10.4% in assay [4]. The call in [5] and in [8] was inactive. The Potency result in assay [9], in assay [10], in assay [11] and in [12] was “inactive” in each case.
Consider `O=c1c(-c2ccccc2)nc2cnc(Oc3ccccc3)nc2n1C[C@H]1CCCO1`, for which the Potency is more than 11.4 µM in [1], more than 9.22 µM in assay [6] and more than 46 µM in assay [7]. In addition, the activity change, negative = inhibition in [2] was 180%; in [4], 4.49%. Further, the call in assay [5] was inactive. Besides, the Potency entry in assay [13], in assay [9], in assay [10] and in [11] was “inactive” throughout.
In the case of `COc1ccc(Oc2ncc3nc(-c4cc(F)cc(F)c4)c(=O)n(C4CC4)c3n2)cc1`, the activity change, negative = inhibition was -9.27% in assay [2] and -5.46% in assay [4]. Moreover, the call in [5] was inactive. Further, the Potency was more than 9.22 µM in [6] and more than 46 µM in [7]. The Potency result in assay [14], in assay [13], in assay [9], in [10], in assay [11] and in assay [12] was “inactive” each time.
Turning to `COc1cccc(-c2cncnc2NCCc2c[nH]c3ccc(OC)cc23)c1`, the Potency is more than 11.4 µM in assay [1]; 2 µM (active) in assay [3]; more than 46 µM in assay [6]; more than 46 µM in [7]; 0.501 µM (active) in [15]; 0.316 µM (active) in assay [16]. Moreover, the figures for the Potency in assay [9] and in [10] were 20 µM (active) and 22.4 µM (active), respectively. In addition, the Potency entry in assay [13], in [11] and in assay [12] was “inactive” each time. Moreover, in assay [8], the compound was classed as inactive.
With `COCCn1c(=O)c(CCc2ccccc2)nc2cnc(OCc3ccccc3)nc21`, the activity change, negative = inhibition was -21.6% in [2] and 4.34% in [4]. For the same compound, the call in assay [5] was inactive. Besides, the Potency in [6] is more than 9.22 µM; in assay [7], more than 46 µM. For the same compound, the Potency result in [9], in assay [10], in [11] and in assay [12] was “inactive” throughout.
For the compound `COCCn1c(=O)c(-c2cccs2)nc2cnc(Oc3ccccc3)nc21`, the activity change, negative = inhibition in assay [2] was 16.7%. Moreover, the Potency in assay [3] was 2 µM (active); in assay [6], more than 9.22 µM; in [7], more than 46 µM; in assay [17], 3.16 µM (active). Besides, the Potency result in [13], in assay [9], in [10], in assay [11] and in [12] was “inactive” each time.
In the case of `COc1ccc(-c2nc3cnc(Oc4cccc(Cl)c4)nc3n(C[C@H]3CCCO3)c2=O)cc1`, the Potency in assay [1] was more than 11.4 µM; in [3] it was 5.01 µM (active); in assay [6], more than 9.22 µM; in assay [7], more than 46 µM. Moreover, the activity change, negative = inhibition in assay [2] is -13.7%. The Potency entry in assay [13], in assay [9], in assay [10], in assay [11] and in assay [12] was “inactive” in each case. Moreover, in [8], the outcome was inactive.
Turning to `COc1cccc(Nc2ncc3nc(-c4cccs4)c(=O)n(C[C@H]4CCCO4)c3n2)c1`, the Potency in assay [1] was more than 11.4 µM; in assay [6], more than 9.22 µM; in assay [7], more than 46 µM. Further, the activity change, negative = inhibition in assay [4] was -15.5%. Also, the call in assay [5] was inactive. Besides, the Potency entry in assay [14], in assay [13], in assay [9], in assay [10] and in [11] was “inactive” each time.
For `COc1ccc(Oc2ncc3nc(-c4ccccc4)c(=O)n(C[C@H]4CCCO4)c3n2)cc1`, the values for the Potency in assay [1], in assay [6] and in assay [7] were more than 11.4 µM, more than 9.22 µM and more than 46 µM, respectively. Besides, the activity change, negative = inhibition in assay [4] is -3.65%. Moreover, in assay [5], the outcome was inactive. The Potency entry in assay [14], in [13], in assay [9], in assay [10], in assay [11] and in assay [12] was “inactive” throughout.
`COc1ccccc1CNc1cc(-c2ccccc2CN(C)C)ncn1`: the Potency in [1] was more than 11.4 µM; in assay [6] it was more than 46 µM; in assay [7] it was more than 46 µM. Further, the activity change, negative = inhibition in assay [2] is 4.71%. Further, the Potency entry in assay [14], in [9], in assay [10], in assay [11] and in assay [12] was “inactive” each time.
As for `Cc1cccc(CNc2ncncc2-c2ccccc2C)c1`, the activity change, negative = inhibition in assay [2] was -10%; in assay [4], -10.9%. Moreover, the Potency was 2.51 µM (active) in assay [3], more than 46 µM in assay [6] and more than 46 µM in [7]. Further, the compound was classed as inactive in assay [5] and in assay [8]. Also, the Potency result in [9], in assay [10], in [11] and in assay [12] was “inactive” throughout.
